# S1P2 blocker: blocks the human S1P2 receptor; AID 736; cell-based S1P2 antagonist assay, inhibition at 5 uM; O95136; 97,000 tested, 0.21% active; inhibition, % at 5 µM; in the data active = inhibition above about 45%;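 also: CRE beta-lactamase reporter cells expressing human S1P2 stimulated with S1P; 0% = agonist at EC80 alone and 100% = agonist plus reference antagonist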
# GALR2 ag: activates the human galanin receptor 2 | O43603 | GALR2-expressing cells, agonist activation read-out | activation, % (no concentration beside the values) | 140,000 tested, 0.48% active; in the data active = activation above about 5%, passing the limit was not always enough;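 also: 0% = vehicle buffer wells and 100% = reference agonist at full effect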
# S1P2 ag: activates the human S1P2 receptor. O95136. S1P2-expressing cell line, agonist reporter read-out. activation, % at 4.5 µM. 97,000 tested, 0.46% active. AID 729; in the data active = activation above about 16%;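 also: 0% = vehicle low control and 100% = maximal reference agonist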
# GALR2 antag: antagonists of human galanin receptor 2 (GALR2); GALR2-expressing cells, antagonist mode; inhibition, % at 4 µM; 140,000 tested, 0.39% active; O43603; in the data active = inhibition above about 27%;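 also: cells stimulated with galanin 1-16 at roughly its EC80; 0% = agonist challenge control and 100% = basal control without agonist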
# DAT uptake mod: changed human dopamine transporter uptake under cocaine IC80. B-score at 10 µM. LLC-PK1 hDAT cells, [14C]-dopamine uptake with cocaine IC80; actives deviate in either direction. Q01959. 110,000 tested, 1.3% active;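 active = Z score or B-score, a plate-position-corrected score, falls beyond the plate's 99.7% confidence bounds, in either direction; inactive = both scores lie inside the 99.7% bounds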;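 also: scored against the spread of the other compound wells on the same plate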
# Target sequence (Q01959 whole entry, looked up): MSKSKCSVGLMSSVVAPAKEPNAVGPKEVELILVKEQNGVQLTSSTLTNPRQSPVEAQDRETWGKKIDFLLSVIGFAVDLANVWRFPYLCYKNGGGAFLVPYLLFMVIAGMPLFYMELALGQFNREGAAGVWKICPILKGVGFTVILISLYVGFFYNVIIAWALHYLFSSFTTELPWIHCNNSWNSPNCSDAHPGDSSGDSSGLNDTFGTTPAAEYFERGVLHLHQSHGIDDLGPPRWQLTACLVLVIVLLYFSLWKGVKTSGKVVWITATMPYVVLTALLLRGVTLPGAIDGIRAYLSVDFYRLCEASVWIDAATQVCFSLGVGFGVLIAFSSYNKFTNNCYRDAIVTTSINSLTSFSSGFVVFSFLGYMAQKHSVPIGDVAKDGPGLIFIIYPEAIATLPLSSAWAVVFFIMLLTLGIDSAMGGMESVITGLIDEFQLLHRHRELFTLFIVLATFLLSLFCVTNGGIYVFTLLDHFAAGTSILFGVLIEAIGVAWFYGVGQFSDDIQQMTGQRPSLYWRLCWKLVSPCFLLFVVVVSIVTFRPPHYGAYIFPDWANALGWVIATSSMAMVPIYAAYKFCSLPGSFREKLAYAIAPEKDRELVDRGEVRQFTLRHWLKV
# GALR2 agon conf: GALR2 (human) agonism confirmed | activation, % at 5.6 µM | GALR2-expressing cells, agonist activation | AID 864 | shares compounds with GALR2 ag | 460 tested, 10% active; in the data active = activation above about 8.4%;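 also: 0% = buffer-only vehicle wells and 100% = full reference agonist response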
# BLA act counter: activates beta-lactamase reporter in GALR2 agonist counterscreen. shares compounds with GALR2 ag. CHO NFAT-bla reporter, beta-lactamase FRET activation. activation, % at 5.6 µM. 460 tested, 10% active. AID 865;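 active = activation above the screen-wide mean activation plus 3 SD, cut at about 8% in these data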;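 also: 0% = DMSO with PBS wells and 100% = thapsigargin positive control wells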
# Numbers without * were called inactive; · = no result given. Sampled rows, rich in hits. Any-hit rate of the full collection: about 2.1%.
SMILES,S1P2 blocker,GALR2 ag,S1P2 ag,GALR2 antag,DAT uptake mod,GALR2 agon conf,BLA act counter
O=C(Nc1cccc(O)c1)C(Cc1ccccc1)N1C(=O)c2cccc3cccc(c23)C1=O (configuration not stated),·,10*,·,-2,·,5,1
Cc1nn(-c2ccccc2)c(C)c1C(=O)OCC(=O)NC12CC3CC(CC(C3)C1)C2,7,0,-7,4,3.1*,·,·
O=C(/C=C/c1ccc(Cl)c([N+](=O)[O-])c1)Nc1cccc(NC(=O)c2ccco2)c1,·,-2,·,6,·,·,·
CC(C)c1cc(C(=O)NNC(=S)NCc2ccco2)c(O)c(C(C)C)c1,·,-1,·,0,·,·,·
CCOC(=O)CCc1c(C)c2ccc(O)cc2oc1=O,0,0,0,4,0.06,·,·
Cc1cc(C)c(-c2c(O)c3cnn(-c4ccccc4)c3[nH]c2=O)c(C)c1,·,34*,·,9,·,-1,-4
O=C(O)CNS(=O)(=O)c1ccc(Br)s1,·,-1,·,9,0.21,·,·
CCn1cc(C2=NOC(C(=O)Nc3cc(C)nn3-c3ccccc3)C2)c(C)n1 (configuration not stated),·,11*,·,14,1.1,0,-2
Cc1cccc2cc3c(NC(=O)c4ccccn4)nn(C)c3nc12,-6,8,14,16,0.25,3,7
CCOC(=O)c1c(NC(=O)C2=C(C)NC(=S)NC2c2ccc(CC)cc2)sc(C)c1C (configuration not stated),·,9.5*,·,-2,·,4,4
Cn1ccs/c1=N\S(=O)(=O)c1ccc(Br)cc1,3,-2,-8,-7,-0.68,·,·
O=C(c1ccc(Oc2ccccc2)cc1)c1nc2c(n1O)CCCC2,-9,-3,-3,-8,0.061,·,·
COc1cc(/C=N/n2cnnc2)ccc1OC(=O)c1ccncc1,-2,-1,-4,-8,0.28,·,·
COc1ccc(-c2nnc3n2N=C(c2cccc(Br)c2)CS3)cc1OC,·,9.7*,·,9,-0.55,1,0
N#C/C(=C\c1ccc(OC(=O)c2cccs2)cc1)c1nc2ccccc2[nH]1,·,-2,·,-8,·,·,·
O=C(N/N=C/c1cc(Cl)cc([N+](=O)[O-])c1O)NC12CC3CC(CC(C3)C1)C2,·,21*,·,0,·,-1,-3
CC(Cc1ccccc1)C(=O)N[C@@H](CO)Cc1ccccc1 (some centres not stated),·,23*,·,-5,-0.27,-1,-1
COc1ccccc1N1CCN(C(CNS(=O)(=O)c2ccccc2)c2cccnc2)CC1 (configuration not stated),-49,10,-1,-6,-1,0,-2
O=C(NCCN1CCOCC1)NC1(C(F)(F)F)Oc2ccc(Cl)cc2O1 (configuration not stated),·,-1,·,9,·,·,·
COc1ccc(Nc2ncnc3c2cnn3Cc2ccccc2)cc1,14,-2,-4,9,3.2*,·,·
Cn1c(=O)[nH]c(=O)c2c1nc(N1CCNCC1)n2Cc1cccc2ccccc12,-6,15*,-4,5,0.92,0,-1
COc1ccc(N(CC(=O)NCc2cccs2)S(=O)(=O)c2c(C)nn(C)c2C)cc1,-16,17*,-2,-4,0.79,0,-1
N#Cc1c(NC(=O)c2ccccc2Cl)n(Cc2ccccc2)c2nc3ccccc3nc12,·,8.2*,·,10,·,4,7
CCOC(=O)C1=C(N)Oc2c(oc(CO)cc2=O)C1c1c(F)cccc1Cl (configuration not stated),10,-2,-4,-1,1.2,·,·
CN(C)c1ccc(/C=C2/SC(=O)N(CCN=C3NS(=O)(=O)c4ccccc43)C2=O)cc1,·,13*,·,8,·,5,-2
SMILES,S1P2 blocker,GALR2 ag,S1P2 ag,GALR2 antag,DAT uptake mod,GALR2 agon conf,BLA act counter
CCCC(=O)c1ccc(N2CCN(C(=O)OCC)CC2)c(F)c1,7,30*,-3,-5,0.5,-1,0
CCOc1ccc(C(=O)/C=C/c2cn(CN3CCN(C)CC3)c3ccccc23)cc1,10,12*,4,12,0.062,2,4
COc1cccc(NC(=O)[C@@H]2CCCN2C(=O)C2CCN(S(=O)(=O)c3ccc(C)cc3)CC2)c1,5,0,-6,-3,1,·,·
COCCOC(=O)c1c(C)n(C)c2ccc(OC(=O)c3ccco3)cc12,-10,86*,-7,-9,-0.11,0,1
COc1ccccc1NC(=S)Nc1ccccn1,·,44*,·,7,·,-1,-2
CN1C(=S)SC(N(O)C(=O)NC2CCCCC2)C1(C)C (configuration not stated),16,-1,-7,8,-1,·,·
COC(=O)c1cc2ccsc2n1CC(=O)Nc1cc(C)cc(C)c1,-5,10,-2,0,-1.2,2,-2
O=C(/C=C/c1cccnc1)c1ccc(NC(=O)c2cccc(Br)c2)cc1,8,-2,-4,-5,0.85,·,·
CCOC(=O)N1CCN(C(=O)C2CCN(S(=O)(=O)c3c(C)cc(C)cc3C)CC2)CC1,6,18*,-2,0,0.97,-1,-3
CCOC(=O)N1CCN(S(=O)(=O)c2c(C)cc(C)cc2C)CC1,17,-1,1,-8,0.4,·,·
CC(=O)NC(CC(C)C)C(=O)NC(=O)NCc1ccccc1 (configuration not stated),·,-1,·,5,-0.73,·,·
COc1ccc(C(=O)/C=C/c2cn(CN3CCN(C)CC3)c3ccccc23)cc1,14,6,2,9,·,·,·
CCOC(=O)C(C)c1nc2ccccc2[nH]c1=O (configuration not stated),-21,-1,-1,-17,0.06,·,·
NS(=O)(=O)c1cnccc1Nc1ccc(Cl)c(Cl)c1,·,0,·,-5,·,·,·
COc1ccc2[nH]c(=O)c(CN(CCCN(C)C)C(=O)Nc3ccccc3)cc2c1,13,-1,-3,-1,-0.13,·,·
Cc1ccc(S(=O)(=O)N2CCN(C(=O)COc3ccc(NC(=O)c4ccco4)cc3)CC2)cc1,3,13*,-4,4,-0.87,-1,-2
CSc1ccccc1NC(=O)Nc1ccc(F)c(Cl)c1,11,-4,-8,17,0.55,·,·
CCOC(=O)COc1c(Br)cc(/C=C2\SC(=O)N(CC(=O)N3CCCC3)C2=O)cc1OC,-10,-2,-2,12,·,·,·
Cc1cc(/C=N/NC(=O)Cn2c3ccccc3c(=O)c3ccccc32)c(C)n1-c1ccccc1,-9,10,4,-18,·,1,0
Cc1ccc(Nc2cnn(C34CC5CC(CC(CC(=O)O)(C5)C3)C4)c(=O)c2Cl)cc1,-1,11,-2,-8,-0.85,-1,-2
